Source: PubChem (National Center for Advancing Translational Sciences (NCATS))
HP1b chromo inh: inhibitors of HP1-beta chromodomain binding to methylated histone tails. P83916. AlphaScreen HP1-beta / biotin-H3K9me3 peptide binding. Potency, µM (titrated, usually from 114 µM), hits mostly inhibitors. actives 0.56% (n = 390,000); note: nearly all actives have a fitted effect of over 70% in size
Target sequence (P83916 whole entry, looked up): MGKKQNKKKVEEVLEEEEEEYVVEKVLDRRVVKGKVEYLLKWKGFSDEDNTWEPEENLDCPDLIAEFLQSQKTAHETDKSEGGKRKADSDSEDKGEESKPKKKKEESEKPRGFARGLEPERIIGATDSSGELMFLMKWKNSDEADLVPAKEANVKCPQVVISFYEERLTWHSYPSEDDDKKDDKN
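Compound inhibition of the preformed complex between 50 nM HP1-beta and 50 nM biotinylated H3K9me3 peptide was read by AlphaScreen. Buffer was PBS pH 7.4 with 0.01% Tween-20. Incubations ran 30 min at room temperature, with 10 ug/mL donor/acceptor beads.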
L3MBTL1 inh: inhibitors of human L3MBTL1; actives 0.66% (n = 230,000); Potency, µM (titrated, usually from 57.1 µM), most hits filed as inhibitors; AID 485360; AlphaScreen L3MBTL1–H3K9me1 peptide binding; Q9Y468; note: nearly all actives have a fitted effect of over 60% in size
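First, the protein-peptide complex forms for 30 min at room temperature (L3MBTL1 50 nM, biotinylated H3K9me1 peptide 75 nM). Next, compounds are pin-transferred and incubated 30 min. Finally, AlphaScreen beads are added and read after 30 min.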
G9a block: blocks human histone lysine methyltransferase G9a; Q96KQ7; G9a H3K9 monomethylation, AlphaScreen, 2 h; Potency, µM (top dose mostly 102 µM), most hits filed as inhibitors; actives 8.8% (n = 350,000); AID 504332; note: nearly all actives have a fitted effect of over 75% in size
Target sequence (Q96KQ7 913-1193 limits assumed): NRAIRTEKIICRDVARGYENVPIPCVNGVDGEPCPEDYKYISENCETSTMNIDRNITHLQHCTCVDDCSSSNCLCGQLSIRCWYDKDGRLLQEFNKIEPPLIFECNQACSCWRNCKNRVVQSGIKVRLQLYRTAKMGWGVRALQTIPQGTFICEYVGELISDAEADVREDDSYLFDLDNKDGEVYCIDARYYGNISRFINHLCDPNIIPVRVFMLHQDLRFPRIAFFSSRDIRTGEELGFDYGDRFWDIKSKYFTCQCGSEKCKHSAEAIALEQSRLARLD
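Using a bead-based AlphaScreen, monomethylated H3K9 product from 2 h room-temperature reactions (G9a 20 nM, peptide 500 nM, SAM 20 uM) was detected with 0.5 ug/mL rabbit anti-H3K9me1 antibody.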
BAZ2B inh: BAZ2B (human) inhibition. Q9UIF8. AlphaScreen BAZ2B-H3K14Ac peptide displacement. Potency, µM (top dose mostly 114 µM), hits mostly inhibitors. actives 4.4% (n = 360,000); note: nearly all actives have a fitted effect of over 60% in size
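BAZ2B (50 nM) with biotin-H3(5-23)K14Ac peptide (50 nM) in PBS pH 7.4, 0.01% Tween-20, preformed 30 min, then compound 30 min at room temperature; top concentration 110uM. AlphaScreen streptavidin donor/nickel chelate acceptor beads (10 ug/mL final), 20 min dark, signal read.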
JMJD2A Tudor inh: JMJD2A Tudor domain (human) inhibition. actives 4.4% (n = 390,000). Potency, µM (highest dose often 114 µM), hits mostly inhibitors. O75164. AlphaScreen JMJD2A-Tudor / H3K4me3 peptide binding; note: nearly all actives have a fitted effect of over 50% in size
A number is an active result; 0 = inactive; ? = inconclusive; - = no result shown; [ ] = dose if it differs, or a comment. Rows were chosen to be rich in hits. Some 11% of all compounds tested hit in one or more screens of this group. Calls come from the whole dose curve; as a rule, active = well fitted inhibition curve with a large enough effect; inconclusive = small, poorly fitted or top-dose-only effect; inactive = no such curve, though single readings can be large or run the other way.

SMILES	HP1b chromo inh	L3MBTL1 inh	G9a block	BAZ2B inh	JMJD2A Tudor inh
COc1ncc2ncc(=O)n(C[C@H]3CCCO3)c2n1	-	-	0[0.501 µM]	-	-
COc1ccc(-n2cc(-c3ccccc3)c3c(NCCCN4CCOCC4)ncnc32)cc1	?	-	50µM	?	?
O=C(COC(=O)c1ccc(Cl)nc1)Nc1ccc(S(=O)(=O)N2CCCC2)cc1	0	0	45µM	0	0
COC(=O)c1cc2oc3ccccc3c2n1Cc1nc(-c2cccc(Cl)c2)oc1C	0	-	0	0	0
CC(C)C[C@H](NC(=O)c1nc[nH]c1C(=O)NCCCCCN)C(=O)OCc1ccccc1	0	0	-	-	79µM
CC(=O)N1CCc2c(sc3c2c(=O)n(-c2ccccc2Cl)c(=O)n3C)C1	0	-	0	0	0
Cc1onc(-c2ccccc2)c1CNS(=O)(=O)c1ccccc1[N+](=O)[O-]	0	0	?	0	0
S=C(Nc1ccc2nccnc2c1)N1CCOCC1	0	?	45µM	0	0
CC1CCCN(C(=O)/C(=C/c2ccco2)NC(=O)c2ccccc2)C1 (stereo not drawn)	0	-	45µM	0	0
Nc1nc(SCC(=O)N2CCN(c3ccccc3)CC2)n[nH]1	0	-	40µM	0	0
O=C1CC(c2ccc(Cl)cc2)CC(=O)C1CS(=O)(=O)c1ccccc1 (stereo not drawn)	0	-	4µM	79µM	0[11.4 µM]
COc1ccc(OC)c(C2C(C(=O)c3cccs3)=C(O)C(=O)N2CCN(C)C)c1 (stereo not drawn)	0	0	50.1µM	0	0
CSc1ccc(/C=C/C(=O)N2CCCN(C)CC2)cc1	0	-	22µM	0	0
CCC(O)c1cc2c(cc1NC(=O)c1ccccc1F)OCCO2 (stereo not drawn)	0	-	0	0	0
Cc1cc(C)nc(SCC(=O)Oc2ccc3oc(=O)cc(C)c3c2)n1	0	0	50µM	0	0[11.4 µM]
CC(=O)C1=C(O)C(=O)N(CCc2c[nH]c3ccccc23)C1c1ccc(C)cc1 (stereo not drawn)	0	0	44.7µM	0	0
COc1ccc2sc(N(CCN(C)C)C(=O)c3cc(Cl)sc3Cl)nc2c1	0	-	?	-	0
COc1ccc(C(=O)NCC(c2ccco2)N2CCc3ccccc32)cc1 (stereo not drawn)	0	0	0[2.33 µM]	0	0
COc1ccc(Nc2cc(C(=O)NCc3ccccc3)c3ccccc3n2)cc1OC	0	-	0	-	0
Cc1cc(SCC(=O)Nc2ccc(C(F)(F)F)cc2)nc(=O)[nH]1	0	-	0	0	0
CCOc1ccc2nc3sc(C(=O)N4CCN(C)CC4)c(N)c3cc2c1	0	-	?	0	?
COc1cc2nc(=S)n3[nH]c(CCn4nc(C)cc4C)nc3c2cc1OC	0	-	1µM	0	0
Cc1cc(/C=C2\SC(N)=NC2=O)c(C)n1-c1ccc(F)cc1	0	0	-	0	0[11.4 µM]
CN(C)CCN(C(=O)CCc1ccccc1)c1nc2c(F)cc(F)cc2s1	0	-	50µM	-	0
NC(=O)CC(NC(=O)c1cccc(Br)c1)c1ccc(NC2CCN(Cc3ccccc3)CC2)c([N+](=O)[O-])c1 (stereo not drawn)	0	0	50µM	?	?
Cn1nnnc1SCCCNCc1cccc(OCc2ccccc2)c1	0	-	0	0	0
COc1ccc(C(=O)O)cc1NS(=O)(=O)c1cccc2nsnc12	0	0	3.98µM	0	0
CCOc1ccc(NC(=O)NCCN2CCN(c3cc(Cl)ccc3C)CC2)cc1	0	-	0	0	0
O=C(CC12CC3CC(CC(C3)C1)C2)NC(=S)N1CCCCC1	?	0	11µM	0	0
O=C(Nc1nc2c(F)cc(F)cc2s1)c1ccc(S(=O)(=O)N2CCc3ccccc32)cc1	0	-	0	0	0
